The values that follow come from PubChem BioAssay.

Several values for one entry are separate records, joined by “and”; a condition that tells them apart may be missing. Identical values can stand only once. Inconclusive results are not listed. Activity calls are given as the source filed them. Unless noted, no cut-off is given here; in the data, nearly all actives have AC50 up to about 26 µM.

For assay [1], the system named is Aerobactin synthetase IucA (Klebsiella pneumoniae). Nature of the assay: inhibition of K. pneumoniae IucA enzyme – biochemical, Tocris library, absorbance (AID 1345561; call rule not given here;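 note: 100% = enzyme without compound and 0% = no enzyme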). The following applies: purified IucA enzyme assay, absorbance (OD) read-out; stronger effect = lower value;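 tested at 8 µM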.
Assay [2] in a line: viability loss in pontine glioma line – cell-based, SU-DIPG-XVII, MIPE5.0, CellTiter-Glo, qHTS, dose response (AID 1347060).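 For AC50: cells exposed to compound for 48 hours before viability readout.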 The conditions noted are these: CellTiter-Glo ATP luminescence.
Assay [3] is described as follows: viability loss in pontine glioma line – cell-based, SU-DIPG-XIII, MIPE4.0, CellTiter-Glo, qHTS, dose response (AID 1347061; cut-off not given, nearly all actives have AC50 up to about 37 µM;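 note: cells exposed to compound for 48 hours before readout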). The conditions noted are these: CellTiter-Glo ATP luminescence.
Assay [4] is described as follows: viability loss in pontine glioma line – cell-based, JHH-DIPG-1, MIPE4.0, CellTiter-Glo, qHTS, dose response (AID 1347062; cut-off not given, nearly all actives have AC50 up to about 27 µM;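 for AC50: cells exposed to compound for two days before readout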). The following applies: JHH-DIPG-1 viability, CellTiter-Glo ATP luminescence.
The nature of assay [5]: viability loss in pontine glioma line – cell-based, SU-DIPG-XIII, MIPE5.0, CellTiter-Glo, qHTS, dose response (AID 1347064; cut-off not given, nearly all actives have AC50 up to about 23 µM). The following applies: CellTiter-Glo ATP luminescence.
Assay [6] can be described thus: viability loss in pontine glioma line – cell-based, SU-DIPG-XXV, MIPE5.0, CellTiter-Glo, qHTS, dose response (AID 1347065).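 Note: cells exposed to compound for 48 hours before ATP readout.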 The conditions noted are these: CellTiter-Glo ATP luminescence.
Assay [7] can be described thus: growth inhibition of DIPG cells – cell-based, MIPE4.0 library, CellTiter-Glo luminescence, qHTS (AID 1347066; cut-off not given, nearly all actives have AC50 up to about 30 µM;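 note: cells exposed to compound for 48 hours before readout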). The following applies: SU-DIPG-VI viability, CellTiter-Glo ATP luminescence.
Assay [8] is described as follows: JHH-DIPG-1 glioma cell viability, MIPE5.0 library, CellTiter-Glo luminescence, qHTS (AID 1347067).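 Note: cells exposed to compound for 48 hours before readout.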 The conditions noted are these: JHH-DIPG-1 glioma viability, CellTiter-Glo ATP luminescence.
Assay [9] in a line: growth inhibition of DIPG cells – cell-based, MIPE5.0 library, qHTS (AID 1347068; cut-off not given, nearly all actives have IC50 up to about 30 µM). The conditions noted are these: SU-DIPG-XXV viability.
Assay [10] is described as follows: compounds altering HSF1 focus formation in cells – imaging, Selleck Cancer Library (AID 1347162; in the data active = plate-normalised HSF1 focus index below about 0.46). The following applies: human cells, HSF1 nuclear foci imaging, at 10 µM; SSMD: measured here: HSF1 foci SSMD mean; cell count: measured here: cell number; plate-normalised HSF1 focus index: stronger effect = lower value.
The nature of assay [11]: MELAS cybrid and Rieske KO viability enhancers – cell-based, MELAS cybrids, Rieske KO mouse fibroblasts, CellTiter-Glo, primary screen (AID 1508586;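 active = mean z-score across replicates of 1.96 or higher in either the MELAS or the Rieske mutant cell line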;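 note: z relative to plate mean and SD of compound and empty wells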). The conditions noted are these: low glucose.
Assay [12] can be described thus: galactose survival enhancers in mitochondrial complex I cybrids – cell-based, galactose medium, ATP luminescence, primary screen (AID 1645843;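 active = z-score of at least 1.8 in each of two replicates, scored against plate mean and spread of sample wells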;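 note: positive z means more ATP and so rescue of galactose-driven cybrid death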). The following applies: complex I mutant cybrid cells, 72 h, stronger effect = higher value.
Assay [13] is described as follows: P. berghei load reduction in hepatocytes – cell-based, HepG2, luciferase luminescence, HepG2 viability, primary screen (AID 624349; in the data active = parasite load remaining mostly below about 12%, no sharp cut-off; inactive = mostly above about 10%;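 note: 100% = mean of DMSO negative control wells on the same plate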). The following applies: P. berghei liver stage in HepG2, luciferase luminescence, concentration not given here; parasite load remaining: stronger effect = lower value; viability: measured here: HepG2 viability without parasites.
Assay [14] in a line: viability loss with induced miR-34 in A549 – imaging, A549 dox-inducible miR-34, nuclei and caspase counts, primary screen (AID 1347080;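 active = compounds whose cell count with miR-34 switched on is under 0.7 times the count with it off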). The conditions noted are these: A549 miR-34 inducible, Hoechst nuclei count, 48 h.
Setting [15] is: MELAS cybrid survival, CellTiter-Glo 48 h, stronger effect = higher value.
The mark [16] stands for this setting: Rieske KO mouse fibroblast survival, CellTiter-Glo 72 h.
Where [17] appears, read: stronger effect = lower value, cell number ratio, induced over uninduced.
Where [18] appears, read: measured here: relative caspase fold change +Dox/-Dox.
Setting [19] is: measured here: total cells with miR-34 induction, stronger effect = lower value.
Where [20] appears, read: measured here: total cells without miR-34 induction.

Consider `O=C(O)CCc1ccc(NCc2cccc(Oc3ccccc3)c2)cc1`, for which the remaining activity in assay [1] was 92.7% (inactive). The molecule was classed as inactive in assay [2], in [3], in [4], in [5], in assay [6] and in [7]. The outcome in assay [8] and in [9] was inactive. In [10], this molecule showed an SSMD of 3.5. Moreover, the cell count in assay [10] was 6830. The plate-normalised HSF1 focus index in [10] is 1.21 (inactive). Also, the z-score in [11] (setting [15]) is -0.374 (inactive); in [11] (setting [16]) it was 0.82; in assay [12], 0.215 (inactive) and -0.155 (inactive).

For `COc1cccc(-c2cc(=O)c3ccccc3o2)c1N`, the parasite load remaining in assay [13] was 29.3% (inactive). This molecule came in with a viability in assay [13] of 68.4%. Also, the remaining activity in [1] is 102% (inactive). Moreover, the call in [2], in assay [3], in assay [4], in [5], in [6] and in [9] was inactive. Further, the z-score in [11] (setting [15]) is -0.498 (inactive); in assay [11] (setting [16]), 1.33; in [12], -0.045 (inactive) and 0.145 (inactive).

Consider `O=C(O)c1ccc2cc(-c3ccc(O)c(C45CC6CC(CC(C6)C4)C5)c3)ccc2c1`, for which the remaining activity in assay [1] was 120% (inactive). Further, the AC50 is 0.59 µM (active) in [2], 5.26 µM (active) in assay [4], 3.32 µM (active) in assay [6] and 3.72 µM (active) in [8]. Besides, the fold change in assay [14] (setting [17]) was 1.3 (inactive); in assay [14] (setting [18]) it was 0.838. Besides, the cell count in [14] (setting [19]) stood at 1990; in assay [14] (setting [20]), 1530; in assay [10], 6920. The molecule also came in with an SSMD in assay [10] of 1.71. Also, the plate-normalised HSF1 focus index in assay [10] is 1.1 (inactive). Besides, the z-score in [12] is -0.83 (inactive).

As for `CCc1c2c(nc3ccc(O)cc13)-c1cc3c(c(=O)n1C2)COC(=O)[C@]3(O)CC`, the remaining activity in assay [1] is 107% (inactive). The AC50 in [2] was 0.00833 µM (active). In addition, the fold change in assay [14] (setting [17]) is 0.769 (inactive) and 0.994 (inactive); in [14] (setting [18]), 3.45 and 2.11. Moreover, the cell count is 1510 and 2070 in assay [14] (setting [19]); 1960 and 2080 in assay [14] (setting [20]). Moreover, the z-score is 0.182 (inactive) in [11] (setting [15]), -0.363 in assay [11] (setting [16]) and -0.66 (inactive) in assay [12].

Regarding `COC1CCC(C(=O)c2ccc3nc4c(cc3c2)CCCO4)CC1` (stereo unspecified), the remaining activity in assay [1] is 99.8% (inactive). Also, the molecule was classed as inactive in assay [2], in assay [5], in [6] and in assay [9]. For the same molecule, the AC50 in [4] is 20.9 µM (active). Also, the fold change was 0.932 (inactive) in [14] (setting [17]) and 1.27 in assay [14] (setting [18]). In addition, the results for the cell count in assay [14] (setting [19]) and in [14] (setting [20]) were 8170 and 8760, respectively. Further, the z-score in assay [12] is 0.32 (inactive).

Take `COc1ccc([C@@H]2CNC(=O)C2)cc1OC1CCCC1`: in assay [1], the remaining activity is 102% (inactive). In addition, the result in [2], in assay [4], in [5], in assay [8] and in assay [9] was inactive. In addition, the fold change was 0.954 (inactive) in assay [14] (setting [17]) and 0.878 in assay [14] (setting [18]). The cell count in [14] (setting [19]) is 8940; in assay [14] (setting [20]), 9370. In assay [12], the z-score was -0.11 (inactive).
